ALOX12 inhib = 12-hLO (ALOX12) enzyme inhibition; P18054; purified 12-hLO, xylenol orange hydroperoxide absorbance; Potency, µM (highest dose often 57.1 µM), hits mostly inhibitors; 150,000 compounds, 0.12% hits; AID 1452; also: nearly all actives have a fitted effect of over 55% in size
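Purified human 12hLO (150 nM), preincubated 15 min with compound, then 40 uM arachidonic acid for 30 min, room temperature, Hepes pH 7.0 with 0.01% Triton X-100. Hydroperoxide detected by ferrous iron/xylenol orange; 573/405 nm absorbance ratio gives reaction progress.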
HPGD inh = inhibitors of human 15-hydroxyprostaglandin dehydrogenase (HPGD). Potency, µM, most hits filed as inhibitors. P15428. 150,000 compounds, 4.3% hits. purified HPGD, NADH fluorescence kinetic, PGE2 substrate; active = well fitted inhibition curve with a large enough effect, not every such curve was filed as active; inconclusive = small, poorly fitted or top-dose-only effect, or another doubt; inactive = no such curve, though single readings can be large or run the other way
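NADH formation kinetics: reaction with 30 uM PGE2 and 1 mM NAD+ (final), 20 nM enzyme, Tris-HCl pH 8 with Tween 20, after 15 min compound preincubation at room temperature. Fluorescence change, last versus first of five reads.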
PNC inhibitor = inhibitors of perinucleolar compartment assembly. 140,000 compounds, 3.1% hits. PC3M PTB-GFP, PNC prevalence imaging, 16 h; hits give low values. activity change (PNC), negative = inhibition, % at 10 µM;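 active = readout at or below -70, meaning at least 70% loss of cells showing the perinucleolar compartment, a nuclear body marking cancer cells; inconclusive = readout between -30 and a set limit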
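PC3M cells stably expressing PTB-GFP, 750–1000 cells/well, treated 16 h at 37 °C with compound (23 nl of library stock), in duplicate. After paraformaldehyde fixation and Hoechst stain, imaged at 20x; PNC prevalence scored by image analysis.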
ALDH1A1 inh = inhibitors of human aldehyde dehydrogenase 1A1; P00352; Purified ALDH1A1, NADH fluorescence, propionaldehyde substrate; Potency, µM (titrated, usually from 75.3 µM), hits mostly inhibitors; 220,000 compounds, 7.3% hits; AID 1030; active = well fitted inhibition curve with a large enough effect, not every such curve was filed as active; inconclusive = small, poorly fitted or top-dose-only effect, or another doubt; inactive = no such curve, though single readings can be large or run the other way
aGal spleen mod = inhibits or activates alpha-galactosidase in human spleen homogenate; Potency, µM (top dose mostly 80 µM), usual class: inhibitors; P06280; human spleen homogenate, 4MU-alpha-Gal fluorescence, 40 min; 240,000 compounds, 0.008% hits; AID 2107
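Inhibition or activation of alpha-galactosidase in human spleen homogenate is scored by 4-MU fluorescence after 40 min at 37C, pH 5.0, with 1 mM substrate. AC50s come from concentration-response fitted to the Hill equation.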
GLA inh pH 4.5 = alpha-galactosidase A (human) inhibition, pH 4.5 | activity change, negative = inhibition, % at 105 µM | P06280 | purified enzyme, 4-MU-alpha-Gal fluorescence, pH 4.5 | 230,000 tested, under 10 active | AID 1467
Target sequence (P06280 whole entry, looked up): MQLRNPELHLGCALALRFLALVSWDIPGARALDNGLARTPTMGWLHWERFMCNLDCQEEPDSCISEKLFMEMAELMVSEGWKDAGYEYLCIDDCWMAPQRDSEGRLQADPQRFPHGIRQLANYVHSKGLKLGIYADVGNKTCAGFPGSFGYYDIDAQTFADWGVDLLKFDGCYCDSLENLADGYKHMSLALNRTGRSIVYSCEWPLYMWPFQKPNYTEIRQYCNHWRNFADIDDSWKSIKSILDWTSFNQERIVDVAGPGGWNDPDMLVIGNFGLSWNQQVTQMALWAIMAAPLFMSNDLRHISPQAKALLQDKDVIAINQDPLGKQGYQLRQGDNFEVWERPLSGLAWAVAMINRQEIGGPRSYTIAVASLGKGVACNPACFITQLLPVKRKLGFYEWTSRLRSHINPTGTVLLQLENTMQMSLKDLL
Hits are given with their value; . = inactive; ? = inconclusive; / = not tested or not shown; [ ] = remark or other dose. Rows were chosen to be rich in hits. Some 10% of all compounds tested hit in one or more screens of this group. Unless noted, calls follow the shape of the dose curve; as a rule, active = well fitted curve in the direction sought with a large enough effect; inconclusive = small, poorly fitted or top-dose-only effect, or another doubt; inactive = no such curve, though single readings can be large; an effect the other way counts as inactive or inconclusive.

SMILES | ALOX12 inhib | HPGD inh | PNC inhibitor | ALDH1A1 inh | aGal spleen mod | GLA inh pH 4.5
COc1ccccc1N(C1=NCCCS1)S(=O)(=O)c1ccc(C(C)(C)C)cc1 | / | / | / | 0.22µM | . | .
CCCCC/C=C\C[C@@H](O)/C=C/C=C/C=C\[C@@H](O)CCCC(=O)O | .[0.00818 µM] | . | / | . | . | .
CC1CCC(O)([C@](C)(C(=O)O)c2ccccc2)CC1 (stereo partly drawn) | .[11.4 µM] | . | / | .[13.5 µM] | / | /
CSc1ccccc1C(=O)NCc1ccccc1C | / | / | / | . | . | .
O=C(O)c1ccc2c(c1)C(=O)N(Cc1ccc3c(c1)OCO3)C2=O | . | 4.5µM | . | . | . | .
COc1ccccc1-c1ccc2ncnc(NCCNC(C)=O)c2c1 | / | / | / | ? | . | /
CC(=O)Nc1ccc(OS(=O)(=O)c2ccc([N+](=O)[O-])cc2)cc1 | / | / | / | 25µM | . | .
CCN(CC)c1ccc2cc(-c3nc4ccccc4[nH]3)c(=O)oc2c1 | . | . | -104 | . | . | .
Cc1ccc(C(=O)OCC(=O)Nc2cc(F)ccc2F)cc1NC(=O)c1ccco1 | . | . | . | . | . | .
NC(=O)CSCc1nc2ccccc2s1 | . | ? | ? | 7.9µM | . | .
CCOC(=O)Nc1nc(-c2ccccc2)c(C(=O)c2ccccc2)s1 | . | . | -82.9 | ? | . | .
COc1ccc(CCN2C(=O)CC(NCc3ccc4c(c3)OCO4)C2=O)cc1OC (stereo not drawn) | . | . | . | 25µM | . | .
O=C(CNC(=O)c1ccccc1Cl)N/N=C/C=C/c1ccccc1 | . | . | . | . | . | .
Cc1ccccc1Nc1nc(-c2sc(NC(=O)c3ccco3)nc2C)cs1 | . | ? | . | 20µM | . | .
COc1ccc(NC(=S)N(CCN(C)C)C(C)c2ccco2)cc1Cl (stereo not drawn) | . | . | . | . | . | .
Cn1c(SCCS(=O)(=O)c2ccc(Cl)cc2)nnc1-c1ccccc1 | . | . | . | ? | . | .
CCCCOC(OCCCC)[C@H](O)CSc1ccc2ccccc2c1 | / | / | / | .[13.5 µM] | .[17.5 µM] | /
COc1cc(C(=O)N2CCN(c3cc(Cl)ccc3Cl)CC2)cc(OC)c1OC | . | . | -88 | . | . | .
Cc1ccc(NC(=O)c2ccc3c(c2)C(=O)N(Cc2cccnc2)C3=O)c(C)c1 | / | / | / | . | . | .
OCCCc1ccccc1 | / | / | / | / | . | /
Cc1ccc(C(=O)OCC(=O)Nc2ccc(N(C)C)cc2)cc1NC(=O)c1ccco1 | . | . | ? | 12µM | . | .
O=C1[C@@H]2[C@H](C(=O)N1O)[C@H]1C=C[C@@H]2C1 | . | . | . | 0.63µM | . | .
O=C(O/N=C1/CCSc2ccccc21)c1ccccc1 | . | 18µM | . | 19µM | . | .
C=CCN1CCc2c(cc(O)c(O)c2Cl)C(c2cccc(C)c2)C1 (stereo not drawn) | . | . | / | . | . | .
O=C(Cc1ccccc1)Nc1ccc(Br)c(Cl)c1 | . | . | -82.1 | 15.8µM | . | .
SMILES | ALOX12 inhib | HPGD inh | PNC inhibitor | ALDH1A1 inh | aGal spleen mod | GLA inh pH 4.5
Cc1nc2c(sc3nc4c(cc32)COC(C)(C)C4)c(=O)n1CC(=O)NCc1ccco1 | . | ? | ? | ? | . | .
CCSc1ncc(/C=N/Nc2ccc([N+](=O)[O-])cc2)n1C | . | . | . | . | . | .
CCc1ccc2c(CN3CCN(S(=O)(=O)c4cccs4)CC3)cc(=O)oc2c1 | . | . | ? | 12.6µM | . | .
CC(Sc1nnc2ccccn12)C(=O)Nc1ccc(Cl)cn1 (stereo not drawn) | . | . | . | . | . | .
COCC(=O)N1CCC2(CCCN(c3ccccn3)C2)CC1 | . | ? | / | ? | . | /
Cc1cc(-c2ccccc2)nc(N2CCC(C(=O)NC(C)C)CC2)n1 | . | ? | -100 | . | . | .
C=CCNC(=O)NC(=O)COC(=O)CC(NC(N)=O)c1ccc(Cl)cc1 (stereo not drawn) | . | . | . | . | . | .
O=C(NCc1ccc(F)cc1)c1ccc(CNc2c(N3CCOCC3)c(=O)c2=O)cc1 | / | / | / | / | . | .

Screening results from PubChem BioAssay.
